Drawing on PubChem BioAssay AID1159569 (Broad Institute, 2015), this text covers outcome for 20 compounds.

Potency and affinity values are given separately. Results filed as inconclusive are left out. Entries that show only a call come without a potency. Activity calls are given as the source filed them. The rule behind the calls is not given here.

This assay is described as follows: toxicity to human HepG2 hepatoma cells – cell-based, plate reader, dry powder samples, cytotoxicity control, dose response (AID 1159569). Conditions: HepG2 cytotoxicity counterscreen; series mostly up to 50 µM. For orientation: Counterscreens check selectivity or assay interference.
Turning to `CC(C)(C)S(=O)N1Cc2cc(C(=O)NCc3ccc4c(c3)OCO4)nc(-c3cccc(-c4cc5ccccc5o4)c3)c2[C@H]1CCO` (stereo not given in full), the result was inactive.

For `COc1cccc(S(=O)(=O)N(C)C[C@@H]2OCc3ccccc3-c3c(n(C)c4ccccc34)C(=O)N([C@H](C)CO)C[C@@H]2C)c1`, the outcome was inactive.

`C[C@@H]1CN([C@H](C)CO)C(=O)c2cccc(NC(=O)c3nc4ccccc4s3)c2O[C@H]1CN(C)C(=O)Nc1ccc(C(F)(F)F)cc1`: the compound was called inactive.

On to `COc1ccc(C#Cc2cnc3c(c2)C(=O)N([C@H](C)CO)C[C@H](C)[C@H](CN(C)S(=O)(=O)c2cccc(F)c2)O3)cc1OC`, for which the compound was classed as inactive.

`COc1cccc(-c2cccc(-c3nc(C(=O)NCc4ccc(Oc5ccccc5)cc4)cc4c3[C@@H](CCO)N(S(=O)C(C)(C)C)C4)c2)c1` (stereo not given in full): the compound was classed as inactive.

Consider `C[C@@H]1CN([C@H](C)CO)C(=O)c2cccc(NC(=O)Nc3cccc4ccccc34)c2O[C@@H]1CN(C)C(=O)Nc1ccc(C(F)(F)F)cc1`, for which the result was inactive.

For the compound `CC(C)CNC[C@@H]1[C@@H](c2ccccc2)[C@@H](CO)N1Cc1ccc(F)cc1`, the compound was classed as inactive.

Consider `CCCC#Cc1ccc([C@H]2[C@@H](CO)N(C(=O)C3CCCCC3)[C@H]2C#N)cc1`, for which the outcome was inactive.

Regarding `Cc1ccccc1-c1ccccc1[C@H]1[C@@H](C#N)N(C(=O)c2ccccc2)[C@@H]1CO`, the result was inactive.

As for `COc1ccccc1S(=O)(=O)N(C)C[C@H]1OCc2ccccc2-c2c(n(C)c3ccccc23)C(=O)N([C@@H](C)CO)C[C@@H]1C`, the compound was called inactive.

In the case of `O=C(Nc1ccccc1)N1CCCCN2[C@@H](CO)[C@H](c3ccc(C#Cc4cccnc4)cc3)[C@@H]2C1`, the outcome was inactive.

Take `C[C@H]1CN([C@@H](C)CO)C(=O)Cc2cc(NC(=O)Nc3ccc(C(F)(F)F)cc3)ccc2O[C@@H]1CN(C)C(=O)Nc1ccc2c(c1)OCO2`: the result was inactive.

As for `COc1ccc(C#Cc2ccc3c(c2)O[C@@H](CN(C)C(=O)Nc2cccc(OC)c2)[C@@H](C)CN([C@H](C)CO)S3(=O)=O)cc1`, the outcome was inactive.

Regarding `COc1cccc(C#Cc2ccc([C@H]3[C@@H](CO)N(C(=O)C4CCC4)[C@H]3C#N)cc2)c1`, the compound was called inactive.

In the case of `N#C[C@@H]1[C@H](c2ccccc2C2=CCCCC2)[C@@H](CO)N1C(=O)c1cccc(F)c1`, the call was inactive.

On to `COc1ccc2c3c(n(C)c2c1)[C@@H](CO)N(C(=O)C1CCC1)CC31CN(C(=O)Nc2cccc(F)c2)C1`, for which the call was inactive.

In the case of `O=C(c1ccccc1F)N1CC(=O)N2[C@H](C1)[C@@H](c1ccc(-c3cccnc3)cc1)[C@@H]2CO`, the call was inactive.

Regarding `COc1ccc(C#Cc2ccc3c(c2)O[C@@H](CN(C)S(=O)(=O)c2ccccc2F)[C@@H](C)CN([C@H](C)CO)S3(=O)=O)cc1`, the outcome was inactive.

Regarding `COc1ccc2c3c([nH]c2c1)[C@H](CO)N(S(=O)(=O)c1ccc(C)cc1)CC31CCN(C(=O)Cc2cccnc2)CC1`, the result was inactive.

`C[C@@H](NC(=O)C[C@H]1C[C@@H]2c3cc(NS(=O)(=O)c4ccc(F)cc4)ccc3O[C@@H]2[C@H](CO)O1)c1ccccc1`: the result was inactive.
